# Measured values published in PubChem BioAssay.
# A number with no mark means an inactive call. How the calls were made is not given here.
# Molecular target: Pantothenate synthetase (Mycobacterium tuberculosis (strain ATCC 25618 / H37Rv)) (UniProt P9WIL5)
# Experiment: Coupled enzyme confirmation of inhibitors against recombinant Mtb PanC (AID 375);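 further: 0% = full reaction with vehicle and 100% = no enzyme background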
# Conditions: coupled enzyme assay; at 10 µM, stronger effect = higher value
# Sequence of Pantothenate synthetase (Mycobacterium tuberculosis (strain ATCC 25618 / H37Rv)) (P9WIL5 whole entry, looked up): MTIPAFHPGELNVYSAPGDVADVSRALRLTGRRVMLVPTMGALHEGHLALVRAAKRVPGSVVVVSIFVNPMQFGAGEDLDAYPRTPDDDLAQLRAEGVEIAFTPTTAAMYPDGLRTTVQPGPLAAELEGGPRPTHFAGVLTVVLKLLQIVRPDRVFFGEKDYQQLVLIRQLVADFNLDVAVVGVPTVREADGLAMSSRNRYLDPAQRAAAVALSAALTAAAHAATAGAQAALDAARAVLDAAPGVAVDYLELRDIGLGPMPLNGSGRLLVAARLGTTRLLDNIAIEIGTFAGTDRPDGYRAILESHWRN
row,SMILES,inhibition [%]
1,CC(C)N(Cc1nc(-c2ccc(Cl)cc2)no1)C(=O)CN(C)S(=O)(=O)c1ccc(Cl)cc1,0
2,CCCCn1c(CN(C)Cc2ccccc2)nc2c1c(=O)n(C)c(=O)n2C,0
3,CCOC(=O)C1=C(C)NC(=O)NC1c1ccc(Br)s1 (stereo not given),1
4,CCn1c(SCC(=O)N2CCN(c3ccc(Cl)cc3)CC2)nc2ccccc2c1=O,0
5,Cc1ccc(-c2nn(C)c(=O)c3ccccc23)cc1S(=O)(=O)NCCN1CCOCC1,2
6,CCN(CC)c1ccc(NC(=O)CN2C(=O)CC(C)(C)S(=O)(=O)c3ccccc32)c(C)c1,0
7,COc1ccc(C(=O)Nc2ccc(S(=O)(=O)NC(C)=O)cc2)cc1,0
8,CCOC(=O)c1[nH]c2ccc(Br)cc2c1NC(=O)CCN1CCC(C(=O)OCC)CC1,0
9,CC(=O)C1=C(N2CCCCC2)CCC1=O,0
10,CCC(C(=O)OCCN(CC)CC)c1ccccc1 (stereo not given),0
11,CCn1c(SCc2cccc(C(F)(F)F)c2)nnc1-c1ccco1,0
12,O=C(CN1CCC(O)(c2ccc3c(c2)OCO3)CC1)OC1CCCCC1,0
13,CC(=O)NCC(=O)OC(C)C(=O)Nc1ccc(C(C)=O)cc1 (stereo not given),3
14,CCC(=O)c1ccc(OCC(O)CN2CCN(S(=O)(=O)N3CCCCC3)CC2)cc1 (stereo not given),1
15,O=C(Nc1ccc(O)cc1)C1CCCN1S(=O)(=O)c1ccc(F)cc1 (stereo not given),0
16,CC(C)c1ccc(-c2nc(N3CCCCC3)[nH]c(=O)c2C#N)cc1,5
17,O=C(Nc1cccc(OCC(=O)N2CCOCC2)c1)C1CCCCC1,0
18,Cc1nc2c(=O)oc3ccccc3c2n1-c1ccccc1,0
19,COc1ccc(-c2cc(C(=O)N3CCN(Cc4ccccc4)CC3)no2)cc1OC,3
20,CCOc1cc2[nH]c(=O)n(CCCCC(=O)N3CCCCCC3)c(=O)c2cc1OCC,2

row,SMILES,inhibition [%]
1,Cc1ccc(Cl)cc1NC(=O)CSc1nnc(C)n1-c1ccccc1,0
2,CCc1nnc(NC(=O)CSc2nnc(-c3cc4ccccc4cc3O)n2CC)s1,6
3,CCN(CC(=O)NC(=O)NCc1ccco1)Cc1nc2ccccc2c(=O)[nH]1,0
4,COc1nnc(-c2ccc(C)c(S(=O)(=O)NCCO)c2)c2ccccc12,3
5,Cc1cc(NC(=O)COC(=O)C2COc3ccccc3O2)no1 (stereo not given),4
6,c1ccc2c(c1)ccc1nnc(-c3ccc4c(c3)OCO4)n12,2
7,COC(=O)c1ccccc1NC(=O)N1CCCC1,0
8,O=C(Nc1ccccc1)c1cccnc1N1CCOCC1,0
9,CC(=O)N1CN(C2CCCC2)Cc2c1sc1c2CCCC1,0
10,CCCc1nnc(NC(=O)NCCN2C(=O)C3C4C=CC(C4)C3C2=O)s1 (stereo not given),0
11,COCCCn1nnnc1SCC(=O)Nc1nc(C)c(C)s1,0
12,N#Cc1c(N)nc(SCc2ccncc2)c(C#N)c1-c1cccs1,11
13,Cc1cc(C)n(-c2nc3sc4c(c3c3nnc(SCC(N)=O)n23)CC(C)(C)OC4)n1,0
14,CCOc1nc(OCC)nc(N2CCC(C)CC2)n1,0
15,CCOC(=O)N1CCC(=C2c3ccc(Cl)cc3CCc3cccnc32)CC1,5
16,CC(=O)N1CCc2cc(Br)cc(S(=O)(=O)NCCCN3CCCC(C)C3)c21 (stereo not given),2
17,CCC(C)NC(=O)CC1Oc2ccc(C)cc2NC1=O (stereo not given),0
18,N#CC(C(=O)CCN1C(=O)C2CC=CCC2C1=O)c1nc2ccccc2[nH]1 (stereo not given),0
19,CCOC(=O)CSc1nn(C)c(=S)s1,6
20,COC(=O)c1ccccc1NC(=O)CSc1nnnn1C1CCCCC1,6
